Test results: ChEMBL document CHEMBL4513216, “Probing the Open Global Health Chemical Diversity Library for Multistage-Active Starting Points for Next-Generation Antimalarials” (ACS Infect Dis, 2020)
The whole screen tested about 68,000 compounds, of which about 2,700 (4%) showed an effect of 50% or more. For the sample, strong results were picked, then their nearest neighbours and some compounds at random.

The compounds below were run on Plasmodium berghei (assay: Screen against P. berghei liver stage (PbLuc), transformed with Luciferase, at 2uM). Details: tested at 2 uM.
Type: functional, HepG2

Row | Compound | INHIBITION
1 | CCCN1CCC(C(=O)NCCN(CC)c2ccccc2C)CC1 | -5.9%
2 | CCn1c(=O)n(Cc2nc(C3CC3)no2)c2ccccc21 | 30.82%
3 | COCC(=O)N1CCC(c2cc3ncccc3c(O)n2)CC1 | 19.89%
4 | O=C1CO[C@@H]2CN(CC3CCOC3)C[C@H]2N1Cc1cccc(F)c1 (some centres undefined) | -12.84%
5 | CN1CCCN(C(=O)NCCNc2ncccn2)CC1 | -3.93%
6 | Cc1ccc(CC(=O)N2CCCC(n3nc(C)cc3C)C2)cn1 (centres undefined) | 5.59%
7 | Nc1nc2cn(C3CCCC3)c(=O)c-2c[nH]1 | -33.11%
8 | CCCS(=O)(=O)N1CCN(c2ccc3nnc(CC)n3n2)CC1 | 8.76%
9 | O=C(NC1CCN(Cn2nc(-c3ccccc3)oc2=O)CC1)C1CC1 | -0.69%
10 | Cc1ccc(N(C)Cc2nnnn2C2CC2)c(C)c1 | -11.28%
11 | O=C(CCCc1ncc(-c2ccccc2)o1)N1CCN(CCO)CC1 | 56.67%
12 | CSCCCN1CCC(c2nnc(Cn3ccnc3)n2C2CC2)CC1 | 54.29%
13 | CC(C(=O)Nc1ccnn1C(C)C)N1CCN(Cc2ccccc2)CC1 (centres undefined) | 47.68%
14 | COCCNc1nc2c(c(NCc3ccncc3)n1)CCNCC2 | -21.16%
15 | c1cnc(N2CCC(c3nccn3CC3CC3)CC2)nc1 | 18.81%
16 | CCOCc1nc2c(c(N3CCCn4nc(C)cc4C3)n1)CCNCC2 | -31.55%
17 | COc1ncccc1CN1CCn2c(Cn3cncn3)cnc2C1 | -47.72%
18 | COCCNC(=O)[C@H]1C[C@@H]2CCN(c3nncs3)C[C@H]2O1 | 21.08%
19 | CC(C)CNC(=O)C1=NOC2(CCN(Cc3ccc(C(C)C)cc3)C2)C1 (centres undefined) | 32.09%
20 | COc1ncnc(N(C)C)c1NC(=O)Cc1c[nH]c2ccc(F)cc12 | 62.92%
21 | CC1=C(CCN2C[C@H](O)[C@@H](N3CCOCC3)C2)C(C)(C)CCC1 | -57.94%
22 | CC(C)c1noc(CS(=O)(=O)CC(=O)NCc2cccs2)n1 | 20.74%
23 | Cc1oc(NC(=O)C(C)N2CCN(CCO)CC2)c(C#N)c1C (centres undefined) | 51.08%
24 | CCNC(=O)NC1CCN(c2ccc(S(=O)(=O)CC)cc2)CC1 | -6.38%
25 | CCN1CCN(C2CCN(Cc3nnc(C4CC4)o3)CC2)C1=O | -8.9%
26 | COc1ccc2c(c1)C1(CCN(Cc3nccs3)CC1)N(C)CC2 | 13.75%
27 | COCCS(=O)(=O)Nc1ccc(-n2cncn2)c(F)c1 | 3.33%
28 | CN(C)CCN1CCC2(CCN(C(=O)c3ccc(F)cc3)CC2)C1=O | -16.42%
29 | O=C(O)c1ccc(F)c(S(=O)(=O)Nc2c(F)cccc2-n2cccn2)c1 | 52.67%
